The values below come from PubChem BioAssay (Tox21).

Experiment [1] can be described thus: A CellTox Green Cytotoxicity Assay to monitor cytotoxicity in HEK293 cells - 16 hour (AID 1224888). Note: nearly all actives have a fitted effect of over 35% in size. In outline:
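Cytotoxicity was tracked continuously in HEK293 cells by a DNA-binding dye excluded from viable cells. Compounds were transferred in DMSO 5 h after seeding; fluorescence was recorded at intervals up to 40 h.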

Experiment [2] is described as follows: qHTS RealTime-Glo MT Cell Viability Assay in HepG2 cells - 0 hour (AID 1224889). Note: nearly all actives have a fitted effect of over 50% in size. In outline:
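Tox21 10K library screened in qHTS format on HepG2 cells carrying RealTime-Glo reagents. Compounds were added after a 5 h preincubation, and the luminescent signal from continuous culture was measured repeatedly during 40 h treatment.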

A short description of experiment [3]: A CellTox Green Cytotoxicity Assay to monitor cytotoxicity in HepG2 cells - 8 hour (AID 1224890). Note: nearly all actives have a fitted effect of over 45% in size. In outline: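 Real-time, homogeneous cytotoxicity readout: dead-cell DNA staining by CellTox Green in HepG2 monolayers, fluorescence measured at timed intervals up to 40 h of continuous compound exposure.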
The nature of experiment [4]: qHTS assay to identify small molecule antagonists of the estrogen receptor alpha (ER-alpha) signaling pathway using the BG1 cell line in the presence of 0.1 nM 17-beta-estradiol - cell viability counter screen (AID 1259241). Note: nearly all actives have a fitted effect of over 40% in size. In short, it runs like this:
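Estradiol-stimulated (0.1 nM) VM7Luc4E2 cells exposed to compounds 22 hr; viability measured by fluorescence of cleaved CellTiter-Fluor substrate after 30 min.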
In general terms: In qHTS, concentration-response curves come from the screen itself.

Experiment [5] can be described thus: qHTS assay to identify small molecule antagonists of the androgen receptor (AR) signaling pathway using the MDA cell line in the presence of 0.5 nM R1881 - cell viability counter screen (AID 1259242). Note: nearly all actives have a fitted effect of over 45% in size. In outline: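 Cytotoxicity toward MDA-kb2 cells is measured by CellTiter-Fluor live-cell protease fluorescence after 16 hr compound exposure at 37C in the presence of 0.5 nM R1881 stimulator.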

Experiment [6] addresses Estrogen receptor (Homo sapiens) (UniProt P03372). Put plainly: qHTS assay to identify small molecule antagonists of the estrogen receptor alpha (ER-alpha) signaling pathway using the BG1 cell line in the presence of 0.1 nM 17-beta-estradiol (AID 1259244). Note: nearly all actives have a fitted effect of over 50% in size. In outline:
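After 5 days in hormone-depleted medium (charcoal-stripped serum, no phenol red), VM7Luc4E2 cells were seeded, incubated 24 h, then co-treated with compound and 0.1 nM (final) estradiol for 22 h before luminescence detection.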

The nature of experiment [7]: qHTS assay to identify small molecule HDAC inhibitors (AID 1259364). For activity change, negative = inhibition: top concentration of the series differs between compounds. Note: nearly all actives have a fitted effect of over 45% in size. Note: potency is the fitted concentration of half-maximal effect. In outline:
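Homogeneous cell-based luminescent assay of endogenous class I/II HDAC activity; HCT-116 cells, 2 h compound exposure, 30 min HDAC-Glo development at RT.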

Experiment [8] in a line: qHTS assay to identify small molecule HDAC inhibitors - cell viability counter screen (AID 1259365). Note: series mostly up to about 92 µM; nearly all actives have a fitted effect of over 50% in size. In short, it runs like this:
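After overnight seeding at 1,500 cells per well, wild-type HCT-116 cultures took up compounds in DMSO for 2hr at 37 C. Viable cell content came from luminescence with CellTiter-Glo.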

Structures are written as SMILES. A number with no mark means an inactive call. Records with an inconclusive call do not appear. Calls of active or inactive are those of the source. Calls come from the whole dose curve; as a rule, active = well fitted curve in the direction sought with a large enough effect in the repeat runs; inconclusive = weak or mixed curves; inactive = no such curve, though single readings can be large; an effect the other way counts as inactive or inconclusive.
% is set by controls: 0 for no effect and ±100 for the full control effect.

Sequence of Estrogen receptor (Homo sapiens) (P03372 whole entry, looked up): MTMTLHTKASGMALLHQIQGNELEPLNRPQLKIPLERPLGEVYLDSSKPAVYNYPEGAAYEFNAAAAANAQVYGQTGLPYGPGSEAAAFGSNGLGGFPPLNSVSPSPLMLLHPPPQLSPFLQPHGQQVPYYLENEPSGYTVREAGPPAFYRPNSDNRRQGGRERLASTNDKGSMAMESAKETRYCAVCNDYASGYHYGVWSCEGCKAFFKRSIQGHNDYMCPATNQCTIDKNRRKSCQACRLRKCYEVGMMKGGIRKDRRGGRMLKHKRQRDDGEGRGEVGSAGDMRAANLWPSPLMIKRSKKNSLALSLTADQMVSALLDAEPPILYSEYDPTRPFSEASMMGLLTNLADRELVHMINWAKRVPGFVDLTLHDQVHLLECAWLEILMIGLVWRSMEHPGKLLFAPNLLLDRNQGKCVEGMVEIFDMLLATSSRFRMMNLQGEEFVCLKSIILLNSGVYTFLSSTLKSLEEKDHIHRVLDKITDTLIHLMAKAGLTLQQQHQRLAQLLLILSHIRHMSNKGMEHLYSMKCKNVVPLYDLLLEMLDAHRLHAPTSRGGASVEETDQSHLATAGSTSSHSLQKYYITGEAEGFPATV

Regarding `CC1=C(O)C(=O)CO1`, the Potency result in experiment [1], in experiment [2], in experiment [3] and in experiment [7] was “inactive” throughout. Moreover, the result in experiment [4], in experiment [5], in experiment [6] and in experiment [8] was inactive.

In the case of `Cc1cccc(N)n1`, the Potency entry in experiment [1], in experiment [2], in experiment [3] and in experiment [7] was “inactive” throughout. The result in experiment [4], in experiment [5], in experiment [6] and in experiment [8] was inactive.

For the compound `O=Cc1ccc(C(=O)O)cc1`, the Potency result in experiment [1], in experiment [2], in experiment [3] and in experiment [7] was “inactive” in each case. Besides, the result in experiment [4], in experiment [5], in experiment [6] and in experiment [8] was inactive.

`C=CCn1cc[n+](C)c1`: the Potency entry in experiment [1], in experiment [2], in experiment [3] and in experiment [7] was “inactive” each time. Further, the outcome in experiment [4], in experiment [5], in experiment [6] and in experiment [8] was inactive.

In the case of `Cc1ccc(NC(N)=O)cc1`, the Potency entry in experiment [1], in experiment [2], in experiment [3] and in experiment [7] was “inactive” each time. Also, the result in experiment [4], in experiment [5], in experiment [6] and in experiment [8] was inactive.

As for `CCc1ccc(CC)cc1`, the Potency result in experiment [1], in experiment [2], in experiment [3] and in experiment [7] was “inactive” in each case. Besides, the outcome in experiment [4], in experiment [5], in experiment [6] and in experiment [8] was inactive.

Turning to `CC(CC(=O)Cl)CC(C)(C)C` (configuration not stated), the Potency entry in experiment [1], in experiment [2], in experiment [3] and in experiment [7] was “inactive” throughout. The result in experiment [4], in experiment [5], in experiment [6] and in experiment [8] was inactive.

Regarding `CC(C)(C)c1ccc(N)cc1`, the Potency result in experiment [1], in experiment [2], in experiment [3] and in experiment [7] was “inactive” each time. Also, the outcome in experiment [4], in experiment [5], in experiment [6] and in experiment [8] was inactive.

In the case of `NNC(=O)CCCCC(=O)NN`, the Potency entry in experiment [1], in experiment [2], in experiment [3] and in experiment [7] was “inactive” in each case. For the same compound, the outcome in experiment [4], in experiment [5], in experiment [6] and in experiment [8] was inactive.

Consider `CCN(CC)CC`, for which the Potency entry in experiment [1], in experiment [2], in experiment [3] and in experiment [7] was “inactive” in each case. Moreover, the result in experiment [4], in experiment [5], in experiment [6] and in experiment [8] was inactive.

Consider `C=COCCCCO`, for which the Potency entry in experiment [1], in experiment [2], in experiment [3] and in experiment [7] was “inactive” each time. The result in experiment [4], in experiment [5], in experiment [6] and in experiment [8] was inactive.

`CCOC(=O)c1ccc(N(C)C)cc1`: the Potency result in experiment [1], in experiment [2] and in experiment [3] was “inactive” in each case. The result in experiment [4], in experiment [5], in experiment [6] and in experiment [8] was inactive. The Potency in experiment [7] was 9.69 µM (active).

For the compound `CC(=O)c1ccc2ccc3ccccc3c2c1`, the Potency entry in experiment [1], in experiment [2], in experiment [3] and in experiment [7] was “inactive” in each case. Moreover, the outcome in experiment [4], in experiment [5], in experiment [6] and in experiment [8] was inactive.

Regarding `COC(=O)c1ccc(C(=O)O)cc1`, the Potency entry in experiment [1], in experiment [2], in experiment [3] and in experiment [7] was “inactive” throughout. For the same compound, the result in experiment [4], in experiment [5], in experiment [6] and in experiment [8] was inactive.

In the case of `COc1cc(S(N)(=O)=O)cc(C(=O)O)c1OC`, the Potency result in experiment [1], in experiment [2], in experiment [3] and in experiment [7] was “inactive” in each case. The result in experiment [4], in experiment [5], in experiment [6] and in experiment [8] was inactive.

Regarding `Cc1ccc(OC(=O)CC(C)C)cc1`, the Potency result in experiment [1], in experiment [2], in experiment [3] and in experiment [7] was “inactive” each time. The outcome in experiment [4], in experiment [5], in experiment [6] and in experiment [8] was inactive.

In the case of `CCC(C)c1nccnc1OC` (configuration not stated), the Potency result in experiment [1], in experiment [2], in experiment [3] and in experiment [7] was “inactive” each time. Besides, the outcome in experiment [4], in experiment [5], in experiment [6] and in experiment [8] was inactive.

As to `CN(C)CCCN(C)C`, the activity change in experiment [1] is -1.52% [at 6.97 µM, active compounds read high]. For the same compound, the results for the activity change, negative = cytotoxicity in experiment [2], in experiment [4] and in experiment [8] were -4.9% [at 6.97 µM], -1.36% [at 8.39 µM] and 1.58% [at 8.39 µM], respectively. Further, the cytotoxicity increase in experiment [3] is -9.61% [at 6.97 µM]. The viability change, negative = cytotoxic in experiment [5] is 2.3% [at 8.39 µM]. The results for the activity change, negative = inhibition in experiment [6] and in experiment [7] were -10.8% [at 8.39 µM] and 2.55% [at 8.39 µM], respectively.

Consider `O=CN1CCCCC1`, for which the Potency result in experiment [1], in experiment [2], in experiment [3] and in experiment [7] was “inactive” each time. Further, the outcome in experiment [4], in experiment [5], in experiment [6] and in experiment [8] was inactive.

In the case of `CC(C)(C)C(=O)CCc1ccc(Cl)cc1`, the Potency result in experiment [1], in experiment [2], in experiment [3] and in experiment [7] was “inactive” each time. Further, the outcome in experiment [4], in experiment [5], in experiment [6] and in experiment [8] was inactive.

For the compound `O=C(O)Cc1c(Cl)ccc(Cl)c1Cl`, the Potency entry in experiment [1], in experiment [2], in experiment [3] and in experiment [7] was “inactive” throughout. In addition, the outcome in experiment [4], in experiment [5], in experiment [6] and in experiment [8] was inactive.

Regarding `CCCCN(CCCC)CCCCCCN(CCCC)CCCC`, the Potency result in experiment [1], in experiment [2], in experiment [3] and in experiment [7] was “inactive” each time. The result in experiment [4], in experiment [5], in experiment [6] and in experiment [8] was inactive.

For the compound `N=C(N)S(=O)O`, the Potency entry in experiment [1], in experiment [2], in experiment [3] and in experiment [7] was “inactive” throughout. Moreover, the outcome in experiment [4], in experiment [5], in experiment [6] and in experiment [8] was inactive.

With `O=S(=O)(O)CC(O)CCl` (configuration not stated), the Potency entry in experiment [1], in experiment [2], in experiment [3] and in experiment [7] was “inactive” each time. Moreover, the result in experiment [4], in experiment [5], in experiment [6] and in experiment [8] was inactive.

Turning to `CCCCCCCCCCCBr`, the Potency entry in experiment [1], in experiment [2], in experiment [3] and in experiment [7] was “inactive” in each case. Besides, the outcome in experiment [4], in experiment [5], in experiment [6] and in experiment [8] was inactive.

With `CCCCCCCCCCCCCCBr`, the Potency entry in experiment [1], in experiment [2], in experiment [3] and in experiment [7] was “inactive” in each case. In addition, the outcome in experiment [4], in experiment [5], in experiment [6] and in experiment [8] was inactive.

As for `C=CCOC(=O)CCCCCCCC`, the Potency entry in experiment [1], in experiment [2], in experiment [3] and in experiment [7] was “inactive” each time. Further, the result in experiment [4], in experiment [5], in experiment [6] and in experiment [8] was inactive.

In the case of `CC(C)(C)OC(=O)c1ccccc1C(=O)O`, the Potency entry in experiment [1], in experiment [2], in experiment [3] and in experiment [7] was “inactive” in each case. For the same compound, the outcome in experiment [4], in experiment [5], in experiment [6] and in experiment [8] was inactive.

As for `C/C=C(\C)C(=O)OC/C=C(\C)CCC=C(C)C`, the Potency result in experiment [1], in experiment [2], in experiment [3] and in experiment [7] was “inactive” throughout. Besides, the outcome in experiment [4], in experiment [5], in experiment [6] and in experiment [8] was inactive.
